This is an account of results in PubChem BioAssay (NCATS).

Inconclusive results are not listed. Activity calls are given as the source filed them. Unless noted, calls follow the shape of the dose curve; as a rule, active = well fitted curve in the direction sought with a large enough effect; inconclusive = small, poorly fitted or top-dose-only effect, or another doubt; inactive = no such curve, though single readings can be large; an effect the other way counts as inactive or inconclusive.

Test [1] is described as follows: qHTS for Inhibitors of Cell Surface uPA Generation: Validation Assay (AID 493164).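 Also: RAW 264.7 macrophage cells exposed to compound for 18 h.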 The conditions noted are these: mouse cells, plasminogen activation; series mostly up to 38.3 µM. The gist of the method: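 RAW 264.7, 4000 cells/well, o/n plating; cpd 7-pt 1:5 dilution 2.45 nM–38.3 uM final; 18 h, 37 C/5% CO2; ATP-Lite, 5 s luminescence exposure.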
Test [2] addresses Galactokinase (Homo sapiens) (UniProt P51570). The test can be described thus: qHTS Validation Assay for Inhibitors of Human Galactokinase (GALK) (AID 493189). The conditions noted are these: purified human GALK enzyme activity, qHTS 7-point titration; series mostly up to 57.5 µM. The gist of the method: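 GALK (5 nM) with 35 uM ATP and 100 uM galactose in HEPES pH 8.0 with MgCl2, NaCl, DTT and BSA. Reaction ran 1 h at room temperature. Residual ATP read by Kinase-Glo Plus luminescence.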

Test [3] in a line: Validation screen for small molecules that induce DNA re-replication in SW480 colon adenocarcinoma cells (AID 504364). The conditions noted are these: DNA re-replication phenotype (high-content imaging); series mostly up to 46.1 µM. The gist of the method: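 Cells are treated 48 hr with test compound, stained 40 min with Hoechst at 37 C, and scanned for nuclear fluorescence; compounds inducing re-replication increase nuclei with elevated intensity.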

Test [4] addresses Peptidyl-prolyl cis-trans isomerase NIMA-interacting 1 (Homo sapiens) (UniProt Q13526). The test can be described thus: qHTS Validation Assay to Find Inhibitors of Pin1 (AID 504536; active = well fitted inhibition curve with a large enough effect in the polarisation, with a control signal flat, not every such curve was filed as active; the % refers to the polarisation; also: potency is read from the fitted curve at half-maximal effect). The conditions noted are these: Pin1 fluorescence polarization peptide binding assay; series mostly up to 57.5 µM. The gist of the method: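 Fluorescence polarization competition: compounds (titration) displace HiFluor-488-labeled Pin1-1b peptide from Pin1 (0.3 uM final) in pH 7.5 HEPES buffer with DTT, 10 min at room temperature; %Activity normalized to no-enzyme wells, curves fitted.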

For test [5], the target named is Phosphoglycerate kinase, glycosomal (Trypanosoma brucei brucei) (UniProt P07378). The test can be described thus: qHTS Validation Assay to Find Inhibitors of Phosphoglycerate Kinase (AID 504547). The conditions noted are these: enzymatic PGK inhibition, coupled luminescence read-out; series mostly up to 57.5 µM. The gist of the method: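 Inhibition of the enzyme is judged by a Kinase-Glo Plus luminescent signal following a one-hour incubation at room temperature. Because 1,3-BPG is unstable, it is made in situ by GAPDH at 100nM final; no-PGK wells define the baseline.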
Chain of Phosphoglycerate kinase, glycosomal (Trypanosoma brucei brucei) (P07378 whole entry, looked up): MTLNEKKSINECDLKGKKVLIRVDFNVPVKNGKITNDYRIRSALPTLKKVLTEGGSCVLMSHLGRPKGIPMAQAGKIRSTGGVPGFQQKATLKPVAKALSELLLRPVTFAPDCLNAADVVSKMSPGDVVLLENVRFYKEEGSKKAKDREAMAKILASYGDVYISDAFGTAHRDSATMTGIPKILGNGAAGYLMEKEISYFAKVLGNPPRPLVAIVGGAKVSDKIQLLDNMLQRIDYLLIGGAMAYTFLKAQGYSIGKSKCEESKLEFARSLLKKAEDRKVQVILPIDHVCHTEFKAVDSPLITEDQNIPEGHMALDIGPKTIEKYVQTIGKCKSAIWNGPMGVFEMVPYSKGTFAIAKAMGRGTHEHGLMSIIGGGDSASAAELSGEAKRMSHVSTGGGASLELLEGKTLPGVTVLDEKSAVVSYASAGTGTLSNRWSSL

Test [6] deals with phosphoglycerate mutase (Leishmania major) (UniProt Q4Q090). As to the kind of experiment: qHTS Validation Assay to Find Inhibitors of Phosphoglycerate Mutase (AID 504548). The conditions noted are these: biochemical enzyme activity; Potency: inhibition qHTS; series mostly up to 57.5 µM. The method in brief:
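Luminescent end-point read-out via Kinase-GloPlus after a 10-minute development. Reaction: 1.25nM Leishmania major PGAM with substrate and compound, 45 minutes at room temperature in TEA buffer (pH 7.6) with MgCl2 and Tween-20.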

Test [7] addresses Ubiquitin carboxyl-terminal hydrolase 1 (Homo sapiens) (UniProt O94782). The test can be described thus: Inhibitors of USP1/UAF1: Pilot qHTS (AID 504865). Also: nearly all actives have a fitted effect of over 35% in size. Also: potency is read from the fitted curve at half-maximal effect. The conditions noted are these: purified USP1/UAF1, Ub-rhodamine cleavage fluorescence; series mostly up to 114 µM. The method in brief: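 USP1/UAF1 complex at 1 nM preincubated 15 min at room temperature with compound, then Ub-Rho substrate added at 150 nM final. Fluorescence (480/540 nm) read kinetically in 50 mM HEPES pH 7.8, 0.5 mM EDTA, 1 mM TCEP, 0.1 mg/ml BSA, 0.01% Tween-20.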

The nature of test [8]: qHTS for Inhibitors of ATXN expression: Validation of Cytotoxic Assay (AID 588349).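 Also: cells exposed to compound for 72 hr.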 The conditions noted are these: cytotoxicity counter-screen for ATXN expression inhibitors, cell viability; series mostly up to 57.1 µM. The gist of the method:
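HEK293, compound dose series, 72 hr / 37 degrees C; viability via CellTiter Glo (intracellular ATP).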

Test [9] can be described thus: qHTS for Inhibitors of ATXN expression: Validation (AID 588378). Also: nearly all actives have a fitted effect of over 75% in size. The conditions noted are these: cell-based ATXN2 expression reporter assay, luminescence; series mostly up to 57.1 µM. The method in brief:
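HEK293 cells carrying ATXN2-firefly luciferase reporter, treated with compound 24 h at 37 °C. Viability read first by CellTiter-Fluor (405/525 nm), then reporter expression by Bright-Glo luminescence; controls were a known ATXN2 expression inhibitor and a luciferase inhibitor.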

For test [10], the target named is DNA dC->dU-editing enzyme APOBEC-3G (Homo sapiens) (UniProt Q9HC16). As to the kind of experiment: qHTS for inhibitors of Vif-A3G interactions: Validation (AID 588379). The conditions noted are these: Vif-A3G protein interaction assay; series mostly up to 46.1 µM. The method in brief: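 HeLa cells stably expressing Vif and A3G-eYFP, 700 cells/well, incubated overnight at 37 deg C, then exposed to compound overnight at 37 deg C. Inhibition of Vif-mediated degradation read as increased yellow fluorescence (Ex 488/Em 500-530) by laser-scanning cytometry.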
Chain of DNA dC->dU-editing enzyme APOBEC-3G (Homo sapiens) (Q9HC16 whole entry, looked up): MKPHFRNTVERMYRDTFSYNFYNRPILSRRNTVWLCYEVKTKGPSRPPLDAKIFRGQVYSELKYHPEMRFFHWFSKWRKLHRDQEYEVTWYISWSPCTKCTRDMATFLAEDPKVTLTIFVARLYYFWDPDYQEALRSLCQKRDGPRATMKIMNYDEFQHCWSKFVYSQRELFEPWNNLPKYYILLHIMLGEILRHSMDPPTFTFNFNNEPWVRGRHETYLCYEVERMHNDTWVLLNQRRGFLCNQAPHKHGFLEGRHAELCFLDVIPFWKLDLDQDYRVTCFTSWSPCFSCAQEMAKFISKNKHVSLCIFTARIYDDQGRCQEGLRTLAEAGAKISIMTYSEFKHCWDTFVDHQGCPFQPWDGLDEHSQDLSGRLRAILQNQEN

Chain of phosphoglycerate mutase (Leishmania major) (Q4Q090 1-553): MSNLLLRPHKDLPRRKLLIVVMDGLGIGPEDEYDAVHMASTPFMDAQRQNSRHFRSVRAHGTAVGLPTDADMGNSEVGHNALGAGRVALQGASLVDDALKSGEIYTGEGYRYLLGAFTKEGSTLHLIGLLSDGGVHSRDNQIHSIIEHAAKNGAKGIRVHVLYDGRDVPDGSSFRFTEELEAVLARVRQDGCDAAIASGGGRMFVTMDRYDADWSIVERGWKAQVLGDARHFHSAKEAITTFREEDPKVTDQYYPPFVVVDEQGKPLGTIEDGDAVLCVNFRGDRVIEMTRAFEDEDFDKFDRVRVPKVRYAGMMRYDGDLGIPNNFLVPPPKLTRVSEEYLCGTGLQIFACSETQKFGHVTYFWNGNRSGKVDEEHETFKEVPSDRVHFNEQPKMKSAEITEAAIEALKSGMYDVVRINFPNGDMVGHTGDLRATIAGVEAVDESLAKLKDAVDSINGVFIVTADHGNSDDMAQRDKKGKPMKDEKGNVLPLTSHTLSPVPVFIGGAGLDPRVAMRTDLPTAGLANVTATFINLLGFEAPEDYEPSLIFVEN
Chain of Peptidyl-prolyl cis-trans isomerase NIMA-interacting 1 (Homo sapiens) (Q13526 whole entry, looked up): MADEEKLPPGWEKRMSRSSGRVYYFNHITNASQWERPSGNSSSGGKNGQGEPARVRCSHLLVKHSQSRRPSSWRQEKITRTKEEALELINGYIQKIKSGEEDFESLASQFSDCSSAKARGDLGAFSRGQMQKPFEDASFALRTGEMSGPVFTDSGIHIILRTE
Chain of Ubiquitin carboxyl-terminal hydrolase 1 (Homo sapiens) (O94782 whole entry, looked up): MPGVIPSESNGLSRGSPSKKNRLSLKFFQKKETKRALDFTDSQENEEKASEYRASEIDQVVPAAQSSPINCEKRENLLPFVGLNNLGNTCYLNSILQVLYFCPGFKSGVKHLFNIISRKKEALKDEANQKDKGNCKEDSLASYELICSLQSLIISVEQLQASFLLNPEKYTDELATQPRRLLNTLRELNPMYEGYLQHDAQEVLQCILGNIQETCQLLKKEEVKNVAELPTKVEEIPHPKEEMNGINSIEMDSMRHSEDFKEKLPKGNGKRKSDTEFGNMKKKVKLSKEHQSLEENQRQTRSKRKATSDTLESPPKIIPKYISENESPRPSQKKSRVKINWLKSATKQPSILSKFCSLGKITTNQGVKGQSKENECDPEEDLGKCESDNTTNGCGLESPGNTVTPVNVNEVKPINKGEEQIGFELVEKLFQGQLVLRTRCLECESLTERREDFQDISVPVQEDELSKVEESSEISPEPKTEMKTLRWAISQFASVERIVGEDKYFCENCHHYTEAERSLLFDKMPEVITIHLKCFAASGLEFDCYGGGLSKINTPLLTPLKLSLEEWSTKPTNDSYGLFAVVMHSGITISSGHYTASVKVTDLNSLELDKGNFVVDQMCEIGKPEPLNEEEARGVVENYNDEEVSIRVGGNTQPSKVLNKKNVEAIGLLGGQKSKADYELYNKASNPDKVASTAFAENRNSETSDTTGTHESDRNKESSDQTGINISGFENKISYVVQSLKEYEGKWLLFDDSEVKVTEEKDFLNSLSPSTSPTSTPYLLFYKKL
Chain of Galactokinase (Homo sapiens) (P51570 whole entry, looked up): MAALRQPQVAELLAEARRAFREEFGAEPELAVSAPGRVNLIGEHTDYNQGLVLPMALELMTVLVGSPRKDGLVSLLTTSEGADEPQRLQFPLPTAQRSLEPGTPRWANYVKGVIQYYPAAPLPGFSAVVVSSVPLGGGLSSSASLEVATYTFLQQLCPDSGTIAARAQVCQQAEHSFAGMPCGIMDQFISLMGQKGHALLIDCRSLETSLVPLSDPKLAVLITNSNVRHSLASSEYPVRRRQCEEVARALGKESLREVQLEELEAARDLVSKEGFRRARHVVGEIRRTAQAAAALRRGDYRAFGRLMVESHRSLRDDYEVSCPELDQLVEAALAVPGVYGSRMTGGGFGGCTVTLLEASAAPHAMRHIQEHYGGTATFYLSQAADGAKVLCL

As for `N#Cc1cc2nc(O)c(O)nc2cc1[N+](=O)[O-]`, the call in test [1] was inactive. Moreover, the Potency result in [2], in [3], in test [4], in [5], in test [6] and in test [7] was “inactive” each time. Also, the Potency result in [8], in [9] and in test [10] was “inactive” each time.
Take `O=[N+]([O-])c1cccc2c(Br)[nH]nc12`: the compound was called inactive in [1]. The Potency result in test [2], in [3], in test [4], in test [5], in test [6] and in test [7] was “inactive” in each case. In addition, the Potency result in test [8], in [9] and in [10] was “inactive” each time.
As to `CC(=O)N[C@@H](Cc1c[nH]c2ccccc12)C(=O)OCc1cc(C(F)(F)F)cc(C(F)(F)F)c1`, in [1], the result was inactive. Further, the Potency result in test [2], in [3], in test [4], in [5], in test [6] and in test [8] was “inactive” each time. Moreover, the Potency result in [9] and in test [10] was “inactive” in each case. In addition, the Potency in test [7] is 20 µM (active).
On to `NC/C=C\C(=O)O`, for which the compound was classed as inactive in [1]. For the same compound, the Potency entry in [2], in test [3], in test [4], in test [5], in test [6] and in test [7] was “inactive” each time. Also, the Potency entry in test [8], in test [9] and in test [10] was “inactive” in each case.
For `N[C@@H](CCCC(=O)O)C(=O)O`, the compound was classed as inactive in [1]. Moreover, the Potency result in test [2], in test [3], in [4], in test [5], in [6] and in test [7] was “inactive” each time. Also, the Potency result in [8] and in test [9] was “inactive” in each case.
With `N[C@@H](CS(=O)O)C(=O)O`, the result in test [1] was inactive. In addition, the Potency entry in [2], in [3], in [4], in test [5], in test [6] and in test [7] was “inactive” throughout. Moreover, the Potency entry in [8], in test [9] and in test [10] was “inactive” each time.
`Oc1cc(O)c2c(c1)O[C@H](c1ccc(O)c(O)c1)[C@@H](O)C2`: the outcome in test [1] was inactive. In addition, the Potency entry in test [2], in test [3], in test [4], in test [5], in [6] and in [7] was “inactive” each time. The Potency result in test [8], in [9] and in test [10] was “inactive” each time.
Turning to `C[C@@H](NCCc1ccc(O)cc1)[C@@H](O)c1ccc(O)cc1`, the compound was classed as inactive in test [1]. Besides, the Potency result in test [2], in [3], in [4], in test [5], in test [6] and in test [7] was “inactive” in each case. In test [9], the Potency result is “inactive”.
Turning to `O=C(O)/C=C/c1ccc(O)c(O)c1`, the call in test [1] was inactive. The Potency entry in test [2], in test [3], in [4], in [5], in test [6] and in [7] was “inactive” throughout. Also, the Potency entry in [8], in test [9] and in test [10] was “inactive” throughout.
With `Cc1nc(N=Nc2ccc(C(=O)O)cc2)c(COP(=O)(O)O)c(C=O)c1O`, the result in test [1] was inactive. The Potency result in test [2], in test [3], in test [5], in test [6] and in test [9] was “inactive” each time. Besides, the Potency was 26.9 µM (active) in [4] and 22.4 µM (active) in [7].
As to `COC(=O)C1=C(C)NC(C)=C([N+](=O)[O-])C1c1ccccc1C(F)(F)F` (stereo not drawn), the call in test [1] was inactive. The Potency result in test [2], in test [3], in test [4], in test [5], in test [6] and in test [8] was “inactive” in each case. Besides, the Potency entry in [9] was “inactive”.
As to `COCc1nc2c([nH]1)c(=O)n(C)c(=O)n2CC(C)C`, the call in test [1] was inactive. The Potency result in test [2], in [3], in test [4], in test [5], in [6] and in [7] was “inactive” each time. Further, the Potency result in test [9] and in test [10] was “inactive” throughout.
With `O=C(O)C1=CCCNC1`, in [1], the compound was called inactive. Moreover, the Potency entry in test [2], in test [3], in [4], in test [5], in test [6] and in test [7] was “inactive” in each case. Further, the Potency entry in test [9] and in test [10] was “inactive” throughout.
Consider `NC1CCN(O)C1=O` (stereo not drawn), for which, in test [1], the call was inactive. For the same compound, the Potency result in test [2], in [3], in test [4], in test [5], in test [6] and in test [8] was “inactive” throughout. In test [9], the Potency result was “inactive”.
Regarding `O=C(O)c1cccnc1C(=O)O`, the outcome in test [1] was inactive. Moreover, the Potency entry in test [2], in test [3], in [4], in test [5], in test [6] and in test [7] was “inactive” throughout. Besides, the Potency entry in test [9] and in [10] was “inactive” in each case.
